Compound activity as filed in PubChem BioAssay.
Sampled rows, rich in hits. Any-hit rate of the full collection: about 1.7%.
PTHR1 ag: PTHR1 (human) receptor agonism; Q03431; AID 743266; HEK293 GP2 PTHR1 cells, GloSensor cAMP luminescence, 1 h; Potency, µM (titrated, usually from 115 µM), for inactives: at the highest dose activation, actives largely listed as activators; 410,000 compounds, 0.075% hits; note: nearly all actives have a fitted effect of over 55% in size
Target sequence (Q03431 whole entry, looked up): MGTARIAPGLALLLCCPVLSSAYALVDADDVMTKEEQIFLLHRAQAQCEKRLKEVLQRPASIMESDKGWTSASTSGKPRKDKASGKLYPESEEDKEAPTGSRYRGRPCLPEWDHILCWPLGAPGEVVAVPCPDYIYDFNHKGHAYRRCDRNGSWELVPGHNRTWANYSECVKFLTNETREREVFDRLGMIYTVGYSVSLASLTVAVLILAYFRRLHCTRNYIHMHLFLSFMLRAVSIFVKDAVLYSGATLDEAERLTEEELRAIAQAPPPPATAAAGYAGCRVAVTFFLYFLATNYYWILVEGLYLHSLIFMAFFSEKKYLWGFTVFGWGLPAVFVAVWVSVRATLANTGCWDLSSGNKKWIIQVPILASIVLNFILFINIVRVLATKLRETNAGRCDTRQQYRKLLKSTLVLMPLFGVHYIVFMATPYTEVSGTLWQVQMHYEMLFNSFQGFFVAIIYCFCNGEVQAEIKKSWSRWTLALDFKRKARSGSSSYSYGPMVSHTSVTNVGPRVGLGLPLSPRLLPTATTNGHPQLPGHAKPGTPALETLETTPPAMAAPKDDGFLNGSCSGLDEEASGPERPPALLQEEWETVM
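HEK-293-derived GP2 cells expressing PTHR1 and a GloSensor cAMP reporter, 3,000/well, plated overnight, given luciferin plus IBMX (each 0.5 mM as added) for 1 h at 37 °C, then compound for 1 h at 37 °C. Luminescence was read after 15 min at room temperature.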
GLP-1R agonist: GLP-1 receptor (human) agonism; P43220; HEK293 GLP-1R CRE-luciferase, luminescence, 4-6 h; cells express a hypersensitive GLP-1R form; Potency, µM (titrated, usually from 45.6 µM), inactives show at the top dose activation, most hits filed as activators; 380,000 compounds, 0.007% hits; AID 624172; note: % of control where 0% means no effect
GLP1R inv ag: acts as inverse agonist at human GLP-1 receptor; HEK293 GLP-1R CRE-luciferase, luminescence, 24 h; GLP-1R form is constitutively active; 410,000 compounds, 1.6% hits; AID 624417; Potency, µM (titrated, usually from 38.3 µM), for the others: at the highest dose activity change, negative = inhibition, most hits filed as inhibitors; P43220; note: % is set by controls: 0 for no effect and ±100 for the full control effect; nearly all actives have a fitted effect of over 55% in size
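Constitutively active GLP-1R drives a cAMP-responsive luciferase in stably transfected HEK293 cells; test compounds are added after overnight (12 h) attachment and left 24 hr, and signal loss in luminescence marks inhibition.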
HEK293 tox: cytotoxic in the GLP-1 receptor inverse agonist counter-screen. 410,000 compounds, 0.13% hits. HEK293 cAMP-luciferase reporter cells, luminescence, 24 h. Potency, µM (doses to about 38.3 µM), for inactives: at the top dose activity change, negative = inhibition, actives largely listed as inhibitors;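 note: loss of luciferase light is scored as toxicity; % is set by controls: 0 for no effect and ±100 for the full control effect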
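Luminescence readout: signal drop marks cytotoxicity. Plated cells grew 12 h at 37 °C, 5% CO2, received 23 nL compound for 24 h, then got luciferase reagent, read after 12 min at RT.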
The depositor's hits bear a star; i = inactive; u = inconclusive; x = no result shown; ! = a repeat was not active; [ ] = another dose, or the depositor's remark. Calls come from the whole dose curve; as a rule, active = well fitted curve in the direction sought with a large enough effect; inconclusive = small, poorly fitted or top-dose-only effect, or another doubt; inactive = no such curve, though single readings can be large; an effect the other way counts as inactive or inconclusive. Potency is the fitted concentration of half-maximal effect.

SMILES	PTHR1 ag	GLP-1R agonist	GLP1R inv ag	HEK293 tox
O=C(c1ccco1)N1CCN(C(=O)N2c3ccccc3Sc3ccccc32)CC1	i	23%	u	3.2µM*
Cc1ccc(N(C)S(=O)(=O)c2cccc(C(=O)N(C)Cc3cnn(-c4ccccc4)c3)c2)cc1	-39%	16%	u	-23%
CC(C)Oc1ccc(C(=O)/C(=C\c2cccs2)c2nc3ccccc3o2)cc1	-13%	8%	7.1µM*	9%
Nc1ccn([C@@H]2O[C@H](CO)[C@H](O)C2(F)F)c(=O)n1	x	2%	x	x
S=C(NCCCN1CCOCC1)N1CCN(c2nc(-c3ccccc3)cs2)CC1	-25%	4%	u	-4%
OC(c1ccccc1)(c1nc(/C=C/c2ccc(C(F)(F)F)cc2)cs1)C(F)(F)F (stereo not given)	-6%	-2%	7.9µM*	u
O=C(c1ccco1)N1CCN(S(=O)(=O)c2ccc(C3CCCCC3)cc2)CC1	-21%	-1%	19%	-3%
COc1ccc(S(=O)(=O)Nc2cc3c4c(oc3c3ccccc23)CC(C)(C)CC4=O)cc1	-11%[57.5 µM]	1%	-26%	u
CC(C)(C)c1ccc(C(=O)NCCc2csc(-c3ccc(Cl)cc3)n2)cc1	i	x	10µM*	-4%
COc1cc(C(=O)NC2CC(=O)N(c3cccc(F)c3)C2)cc(OC)c1OC (stereo not given)	i	x	5%	-5%
CCCCNC(=O)C1(C)CCCCN1Cc1ccccc1-c1ccccc1 (stereo not given)	-15%	-5%	2.5µM*	-7%
O=C1c2ccccc2-c2nnc(-c3ccc(F)cc3)cc21	-21%	11%	-9%	-6%
CC(C)[N+](C)(C)CC#CC(O)(c1ccccc1)c1ccccc1	i	0%	5%	-8%
COc1ccc(Nc2sc(C(=O)c3ccc(Cl)cc3)c(N)c2C(=O)Nc2ccccc2OC)cc1	-40%	3%	-29%	-32%
COc1cccc2c1C(=O)c1c(O)c3c(c(O)c1C2=O)C[C@](O)(C(C)=O)C[C@H]3O[C@@H]1C[C@@H](N)[C@@H](O)[C@@H](C)O1	-13%	-12%	2.8µM*	-36%
CC1CCC(N(C)C(=O)CN2C(=O)NC(c3ccccc3)(c3ccccc3)C2=O)CC1 (stereo not given)	-26%	-3%	10µM*	-2%
COc1ccc(/C=C/C(=O)Nc2ccc(Cl)c(Cl)c2)cc1OC	-45%	x	8.9µM*	u
Cc1nn(-c2nc(-c3ccc(F)cc3)cc(C(F)(F)F)n2)c(C)c1Br	-44%	x	6%	3%
CC(C)=CCC/C(C)=C\CC/C(C)=C\CC/C(C)=C\CC1=C(C)C(=O)c2ccccc2C1=O	x	1%	x	x
COc1ccccc1NC(=O)Cc1csc(NC(=S)Nc2ccc(C)cc2)n1	i	1%	-15%	3.2µM*
CC(=O)c1ccc(NC(=O)C2CCN(S(=O)(=O)c3ccc4c(c3)CCCN4C(=O)C3CCC3)CC2)cc1	i	x	5%	-16%
CC(NC(=O)CSCc1ccc(Br)cc1)c1ccccc1 (stereo not given)	-44%	14%	7.1µM*	1%
CCN1C=C(Cc2ccc(OC)cc2)C2=C(C1)C(c1ccc(OC)cc1)C(C#N)=C(N)O2 (stereo not given)	i	3%	6.3µM*	-2%
COc1ccc(-c2cc3nc(C)cc(N)n3n2)cc1	-33%	-25%	7.9µM*	19%
CCCSc1nc(N2CCOCC2)c2c(c1C#N)CC(C)(C)SC2	-2%	-10%	10µM*	-5%
SMILES	PTHR1 ag	GLP-1R agonist	GLP1R inv ag	HEK293 tox
CC(C)c1ccccc1-n1c(SCC(=O)c2ccc3c(c2)NC(=O)CO3)nc2ccccc2c1=O	-5%	14%	10µM*	14%
Cc1nn(-c2ccccc2)c(C)c1C(=O)NCc1ccc(F)cc1	i	0%	1%	-12%
COc1ccccc1NC(=O)c1c(Nc2ccccc2C)sc(C(=O)Nc2cccc(Cl)c2)c1N	-8%	-19%	4.5µM*	u
Cc1ccc(NC(=O)c2cc(S(=O)(=O)NC3CCCCC3)ccc2F)cc1Cl	-10%	x	7.9µM*	-32%
COC(=O)C1=C(C)NC(C)=C(C(=O)O[C@H]2CCN(Cc3ccccc3)C2)C1c1cccc([N+](=O)[O-])c1 (stereo not given in full)	x	-4%	x	x
O=C(/C=C\Nc1ccc2c(c1)OCO2)c1cccs1	-46%	-2%	2.2µM*	-4%
COC(=O)CNC(c1ccccc1)c1cc(Cl)ccc1NC(=O)c1cccc(Cl)c1 (stereo not given)	-11%	-18%	10µM*	-9%
CC1CC(OC(=O)C(O)c2ccccc2)CC(C)(C)C1 (stereo not given)	x	-8%	x	x
Cc1ccc(SCCNC(=S)Nc2cc(C)cc(C)c2)cc1	-36%	1%	7.9µM*	u
CCOc1cc(C(=O)Nc2ccc3nc(Nc4cccc(Cl)c4)cc(C)c3c2)cc(OCC)c1OCC	-10%	-1%	5.6µM*	-11%
O=C(NC1CCCC1)c1cc(COc2ccc3ncccc3c2)on1	-28%	4%	-12%	-2%
CCOC(=O)c1ccc(N2C(=O)c3n[nH]c(-c4ccco4)c3C2c2ccc(F)cc2)cc1 (stereo not given)	-19%	-6%	u	-24%
CN(CCC#N)c1ccc(/C=C(\C#N)c2ccccn2)cc1	-15%	1%	u	-8%
OCC1(Cc2cccc(Cl)c2)CCCN(Cc2ccc(F)c(F)c2)C1 (stereo not given)	-24%	1%	10µM*	6%
CC(=O)c1cccc(Nc2c3c(nc4ccccc24)CCC3)c1	-3%	12%	u	10%
CCC(Oc1ccccc1)C(=O)Nc1cc(-c2ccccc2OC)nn1-c1ccccc1 (stereo not given)	-23%	x	4.5µM*	8%
COc1ccc(S(=O)(=O)N2CCCCC2)cc1NCC(=O)Nc1ccc(C)cc1	-18%	20%	8.9µM*	-18%
CCCN1C(=O)C2(c3ccccc31)c1c(oc3ccc(C)cc3c1=O)C(=O)N2CCOC (stereo not given)	-21%	x	13%	-5%
Cc1cc(C(=O)N2CCc3c([nH]c4ccccc34)C2c2c(F)cccc2Cl)no1 (stereo not given)	i	-5%	10µM*	-11%
COc1ccc(C(=O)Nc2nc3n(n2)C(c2ccc(F)cc2)C=C(c2ccc(Cl)cc2)N3)cc1 (stereo not given)	-9%	x	10%	i
COc1cccc(-c2sc3ccc(OC)cc3c2-c2ccc(OCCN3CCCC3)cc2)c1	i	6%	u	5%
O=C(NCCc1cn2ccccc2n1)c1cc(COc2ccc3ncccc3c2)on1	-41%	1%	13µM*	-4%
O=C(Nc1cccc(S(=O)(=O)N2CCCCCC2)c1)C1CCN(C(=O)c2ccc(Cl)cc2)CC1	-26%	13%	8.9µM*	-15%
Cc1ccc(-n2cccn2)c(CN2CCCC(C(=O)c3sccc3C)C2)c1 (stereo not given)	i	4%	u	11µM*
CC(C)(C)C(=O)CSc1nc2ccsc2c(=O)n1Cc1ccccc1F	i	x	13µM*	-5%
Cc1ccnc(NC(=O)c2cc3ccccc3o2)c1	-12%	-22%	5.6µM*	6%
COc1cc(OC)cc(N2C(=O)CSC23C(=O)Nc2ccccc23)c1 (stereo not given)	i	-3%	3%	4%
